Measurements reported in the supplement of paper PMC8047044.
Structures can show the parent of a compound that is named as a salt.

Test system: Neuro-2a
Assay: neurite formation score, plate-normalized to DMSO control mean 5.04 (score (0-8 scale)); higher = more or longer neurites
Settings: 0.1 µM
Description: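 Neuro-2a mouse neuroblastoma cells in PLL-coated 96-well plates were pre-treated for 1 h in DMEM(+) with each kinase inhibitor at 0.1 µM, then switched to serum-free DMEM(-) with inhibitor to induce neurite outgrowth and fixed about 2-3 h later. Three blinded observers scored neurite formation from 0 (no neurites) to 8 (long neurites on almost all cells).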

Row | Structure (SMILES) | neurite formation score
1 | CNC(=O)c1cc(Oc2ccc(NC(=O)Nc3ccc(Cl)c(C(F)(F)F)c3)cc2)ccn1 [Sorafenib] | 4.71
2 | C[C@H](NC(=O)/C(C#N)=C/c1cccc(Br)n1)c1ccccc1 | 4.58
3 | Cc1nc2c(-c3cnc(N)nc3)nc(N3CCOCC3)nc2n1C(C)C | 4.25
4 | C#Cc1cccc(Nc2ncnc3cc(OCCOC)c(OCCOC)cc23)c1 [Erlotinib Hydrochloride] | 5.21
5 | Nc1ncnc2c1c(-c1cnc3[nH]ccc3c1)nn2C1CCCC1 | 4.42
6 | Cc1nc(Nc2cnn(C3CCNCC3)c2)nc2c1N(C)C(=O)c1cc3ccccc3cc1N2C | 4.25
7 | CCS(=O)(=O)N1CC(CC#N)(n2cc(-c3ncnc4[nH]ccc34)cn2)C1 | 4.58
8 | Cc1cn(-c2cc(NC(=O)c3ccc(C)c(Nc4nccc(-c5cccnc5)n4)c3)cc(C(F)(F)F)c2)cn1 [Nilotinib monohydrochloride monohydrate] | 3.09
9 | Cn1cc(C2=C(c3cn(CCCSC(=N)N)c4ccccc34)C(=O)NC2=O)c2ccccc21 [Ro 31-8220 Mesylate] | 3.08
10 | Nc1nc(NCCNc2ncc(-n3ccnc3)c(-c3ccc(Cl)cc3Cl)n2)ccc1[N+](=O)[O-] | 4.92
11 | O=C(NC(NC(=S)Nc1ccc(F)c([N+](=O)[O-])c1)C(Cl)(Cl)Cl)C(c1ccccc1)c1ccccc1 (stereo not drawn) | 4.25
12 | O=C(Nc1c[nH]nc1-c1nc2ccc(CN3CCOCC3)cc2[nH]1)NC1CC1 | 5.92
13 | CS(=O)(=O)N1CCN(Cc2cc3nc(-c4cccc5[nH]ncc45)nc(N4CCOCC4)c3s2)CC1 [GDC-0941 dimethanesulfonate] | 2.09
